# Laboratory results published in PubChem BioAssay (NCATS).
# Inconclusive results are not listed. Active and inactive are the calls of the source. The call rests on the fitted dose curve; in most records, active means well fitted cell-killing curve with a large enough effect; inconclusive means small, poorly fitted or top-dose-only effect, or effect the other way; inactive means no such curve, though single readings can be large or run the other way.
# Assays:
# [1] = Quantitative High-Throughput drug screen in 47 multiple myeloma cell lines against the NCATS MIPE library collection: H1112_PLB cell viability assay (AID 1918967; further: nearly all actives have a fitted effect of over 30% in size)
# Summary of the method: (§1)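 We plated 500 myeloma cells per well, pinned in MIPE 4.0 compounds, and incubated for 48 hours at 37C. ATP was then quantified with CellTiter-Glo, with DMSO and media-only wells defining 100% and 0%.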
# [2] = Quantitative High-Throughput drug screen in 47 multiple myeloma cell lines against the NCATS MIPE library collection: KMS27_JCRB cell viability assay (AID 1918970); further: nearly all actives have a fitted effect of over 30% in size
# Summary of the method: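 Viability inhibition screen, 48 h compound exposure, luminescent ATP read-out.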
# [3] = Quantitative High-Throughput drug screen in 47 multiple myeloma cell lines against the NCATS MIPE library collection: KMS12BM_JCRB cell viability assay (AID 1918971); further: nearly all actives have a fitted effect of over 35% in size
# Summary of the method: (§2)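 Relative luminescence from CellTiter-Glo served as the viability signal, referenced to DMSO-treated (100%) and cell-free medium (0%) controls. Treatment lasted 48 hours at 37C with 500 cells per well.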
# [4] = Quantitative High-Throughput drug screen in 47 multiple myeloma cell lines against the NCATS MIPE library collection: KMS12PE_JCRB cell viability assay (AID 1918972); further: nearly all actives have a fitted effect of over 30% in size
# Summary of the method: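 Viability readout: CellTiter-Glo luminescence following 5 min room-temperature incubation with reagent. Prior exposure: 48 h, 37C, humidified 5% CO2, 500 cells per well.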
# [5] = Quantitative High-Throughput drug screen in 47 multiple myeloma cell lines against the NCATS MIPE library collection: MOLP8_DSMZ cell viability assay (AID 1918977); further: nearly all actives have a fitted effect of over 45% in size
# Summary of the method: (§3)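 Cells were exposed to library compounds for 48 hours, after which ATP was measured by CellTiter-Glo. Signal was taken as median relative luminescence units.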
# [6] = Quantitative High-Throughput drug screen in 47 multiple myeloma cell lines against the NCATS MIPE library collection: MMM1_PLB cell viability assay (AID 1918976); further: nearly all actives have a fitted effect of over 35% in size
# Summary of the method: as §3
# [7] = Quantitative High-Throughput drug screen in 47 multiple myeloma cell lines against the NCATS MIPE library collection: KMS20_JCRB cell viability assay (AID 1918973); further: nearly all actives have a fitted effect of over 45% in size
# Summary of the method: as §1
# [8] = Quantitative High-Throughput drug screen in 47 multiple myeloma cell lines against the NCATS MIPE library collection: KMS26_JCRB cell viability assay (AID 1918975); further: nearly all actives have a fitted effect of over 45% in size
# Summary of the method: as §2
# [9] = Quantitative High-Throughput drug screen in 47 multiple myeloma cell lines against the NCATS MIPE library collection: KMS21BM_JCRB cell viability assay (AID 1918974); conditions: ATP luminescence, 48 h; viability: at 45.8 µM (top of the series) unless noted
# Summary of the method: as §1
# [10] = Quantitative High-Throughput drug screen in 47 multiple myeloma cell lines against the NCATS MIPE library collection: Karpas25_ECACC cell viability assay (AID 1918968; further: nearly all actives have a fitted effect of over 35% in size)
# Summary of the method: as §1
# Potency means the concentration at half of the fitted maximal effect.
structure (smiles),measurement,setting,value
CC(C)(C(=O)NCC(F)(F)C(F)(F)F)C(=O)N[C@@H]1C(=O)Nc2ccccc2-c2ccccc21,Potency,[1],16.6 µM (active)
same,Potency,[2],1.32 µM (active)
same,Potency,[3],inactive
same,Potency,[4],16.6 µM (active)
same,Potency,[5],inactive
Cc1cccc(Nc2nc(-c3ccncc3)cs2)c1,Potency,[1],18.7 µM (active)
same,Potency,[2],18.7 µM (active)
same,Potency,[4],14.8 µM (active)
CC[C@@H]1C=C(C)C[C@H](C)C[C@H](OC)[C@H]2O[C@@](O)(C(=O)C(=O)N3CCCC[C@@H]3C(=O)O[C@H](C(C)=C[C@@H]3CC[C@H](Cl)[C@H](OC)C3)[C@H](C)[C@@H](O)CC1=O)[C@H](C)C[C@H]2OC,Potency,[1],18.7 µM (active)
same,Potency,[2],8.33 µM (active)
same,Potency,[4],7.43 µM (active)
same,Potency,[6],11.8 µM (active)
CC(C)(C)OC(=O)N[C@H]1CCCCCC=C[C@@H]2C[C@@]2(C(=O)NS(=O)(=O)C2CC2)NC(=O)[C@@H]2C[C@@H](OC(=O)N3Cc4cccc(F)c4C3)CN2C1=O,Potency,[1],inactive
same,Potency,[2],inactive
same,Potency,[3],inactive
same,Potency,[4],13.2 µM (active)
same,Potency,[7],inactive
same,Potency,[8],inactive
same,Potency,[5],inactive
CCOC1OC(=O)C[C@H]1NC(=O)[C@@H]1CCCN1C(=O)[C@@H](NC(=O)c1ccc(N)c(Cl)c1)C(C)(C)C (stereo partly specified),Potency,[1],inactive
same,Potency,[2],5.26 µM (active)
same,Potency,[3],inactive
same,Potency,[4],11.8 µM (active)
same,Potency,[8],inactive
same,Potency,[5],inactive
O=C1c2c(O)cc(O)cc2O[C@H](c2cc(O)c(O)c(O)c2)[C@H]1O,Potency,[1],inactive
same,Potency,[2],inactive
same,Potency,[4],inactive
same,Potency,[8],20.9 µM (active)
same,Potency,[6],10.5 µM (active)
same,Potency,[5],18.7 µM (active)
C[C@]12CCC3c4ccc(O)cc4CCC3C1CCC2=O (stereo partly specified),Potency,[1],inactive
same,Potency,[2],inactive
same,Potency,[3],20.9 µM (active)
same,Potency,[4],inactive
same,Potency,[8],3.32 µM (active)
same,Potency,[5],20.9 µM (active)
CC(C)(C)NC(=O)Nc1cccc(Nc2ncc(F)c(NC(C)(C)CO)n2)c1,Potency,[1],inactive
same,Potency,[3],inactive
same,Potency,[4],3.32 µM (active)
same,Potency,[7],inactive
same,Potency,[5],inactive
CCn1c(C(=O)N(C2CC2)C2CC2)cc2c3c(ncn3C)c(Nc3cc(C)n(C)n3)nc21,Potency,[1],18.7 µM (active)
same,Potency,[2],inactive
same,Potency,[3],inactive
same,Potency,[4],11.8 µM (active)
same,Potency,[7],16.6 µM (active)
same,Potency,[9],inactive
Oc1ccc(C2CCN(c3ccnc4ccccc34)CC2)cc1O,Potency,[10],7.43 µM (active)
same,Potency,[2],18.7 µM (active)
same,Potency,[3],16.6 µM (active)
same,Potency,[4],18.7 µM (active)
same,Potency,[7],18.7 µM (active)
same,Potency,[9],23.5 µM (active)
same,Potency,[8],18.7 µM (active)
same,Potency,[6],9.35 µM (active)
O=c1c(-c2ccc(O)cc2)coc2cc(OC3O[C@H](CO)[C@H](O)[C@H](O)[C@H]3O)cc(O)c12 (stereo partly specified),Potency,[10],3.32 µM (active)
same,Potency,[2],inactive
same,Potency,[6],18.7 µM (active)
COc1cc(N2CCC(N3CCN(C)CC3)CC2)ccc1Nc1ncc(Cl)c(Nc2ccccc2S(=O)(=O)C(C)C)n1,Potency,[10],inactive
COc1cccc(-c2cc(=O)c3ccccc3o2)c1N,Potency,[10],1.66 µM (active)
same,Potency,[2],inactive
same,Potency,[7],7.43 µM (active)
same,Potency,[5],inactive
COc1ccc(-c2coc3cc(O)cc(O)c3c2=O)cc1,Potency,[10],inactive
same,Potency,[3],inactive
same,Potency,[7],inactive
same,Potency,[5],inactive
CCc1ccc(C=C2SC(=S)NC2=O)cc1,Potency,[1],inactive
same,Potency,[5],inactive
COCCOC(=O)C1=C(C)NC2=C(C(=O)CC(c3ccccc3OC)C2)C1c1cccc(O)c1 (stereo unspecified),Potency,[10],13.2 µM (active)
same,Potency,[3],10.5 µM (active)
same,Potency,[7],4.18 µM (active)
same,Potency,[8],8.33 µM (active)
N[C@H](CSC(c1ccccc1)(c1ccccc1)c1ccccc1)C(=O)O,Potency,[10],11.8 µM (active)
same,Potency,[2],18.7 µM (active)
same,Potency,[6],inactive
Clc1ccc(CCC(Cn2ccnc2)Sc2c(Cl)cccc2Cl)cc1 (stereo unspecified),Potency,[10],16.6 µM (active)
same,Potency,[2],18.7 µM (active)
same,Potency,[4],14.8 µM (active)
same,Potency,[9],23.5 µM (active)
same,Potency,[6],26.4 µM (active)
CO[C@H]1C[C@@H]2CC[C@@H](C)[C@@](O)(O2)C(=O)C(=O)N2CCCC[C@@H]2C(=O)O[C@H]([C@@H](C)C[C@@H]2CC[C@H](O)[C@H](OC)C2)CC(=O)[C@H](C)C=C(C)[C@@H](O)[C@@H](OC)C(=O)[C@H](C)C[C@H](C)C=CC=CC=C1C,Potency,[10],18.7 µM (active)
COC(=O)C1=CO[C@@H](O)[C@@H]2C(CO)=CC[C@@H]12,Potency,[1],inactive
same,Potency,[5],23.5 µM (active)
COc1cc(Nc2ncc(F)c(Nc3ccc4c(n3)NC(=O)C(C)(C)O4)n2)cc(OC)c1OC,Potency,[10],1.66 µM (active)
same,Potency,[2],11.8 µM (active)
same,Potency,[7],1.05 µM (active)
same,Potency,[8],9.35 µM (active)
same,Potency,[6],1.48 µM (active)
same,Potency,[5],7.43 µM (active)
CC#CCn1c(N2CCC[C@@H](N)C2)nc2c1c(=O)n(Cc1nc(C)c3ccccc3n1)c(=O)n2C,Potency,[10],14.8 µM (active)
same,Potency,[2],inactive
same,Potency,[4],inactive
same,Potency,[8],inactive
same,Potency,[5],inactive
O=C(Nc1cccc(Br)c1)c1cccc(S(=O)(=O)N2CCCCCC2)c1,Potency,[10],18.7 µM (active)
same,Potency,[3],20.9 µM (active)
same,Potency,[4],10.5 µM (active)
same,Potency,[6],18.7 µM (active)
same,Potency,[5],inactive
